Reference: PubChem BioAssay AID778 (Sanford-Burnham Center for Chemical Genomics, 2007)
Screen size: about 96,000 compounds; about 20,000 (21%) were called active.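 How the source made its calls: active means CYP2C19 inhibition above a set limit at 5 µM in the primary screen (cut at about 50% in these data); inactive means the rest.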 A selection follows.

The compounds below were run against Cytochrome P450 2C19 (Homo sapiens) (UniProt P33261) (assay: blockers of cytochrome P450 2C19 activity – biochemical, luminescence, ADME assay, primary screen (AID 778;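 further: plate controls were negative control wells for no effect and 2.5 mM tranylcypromine positive control for full effect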)). Settings: CYP2C19 Supersomes, luciferin-H EGE luminescence, 30 min; at 5 µM; active compounds read high.
Cytochrome P450 2C19 (Homo sapiens), sequence (P33261 whole entry, looked up): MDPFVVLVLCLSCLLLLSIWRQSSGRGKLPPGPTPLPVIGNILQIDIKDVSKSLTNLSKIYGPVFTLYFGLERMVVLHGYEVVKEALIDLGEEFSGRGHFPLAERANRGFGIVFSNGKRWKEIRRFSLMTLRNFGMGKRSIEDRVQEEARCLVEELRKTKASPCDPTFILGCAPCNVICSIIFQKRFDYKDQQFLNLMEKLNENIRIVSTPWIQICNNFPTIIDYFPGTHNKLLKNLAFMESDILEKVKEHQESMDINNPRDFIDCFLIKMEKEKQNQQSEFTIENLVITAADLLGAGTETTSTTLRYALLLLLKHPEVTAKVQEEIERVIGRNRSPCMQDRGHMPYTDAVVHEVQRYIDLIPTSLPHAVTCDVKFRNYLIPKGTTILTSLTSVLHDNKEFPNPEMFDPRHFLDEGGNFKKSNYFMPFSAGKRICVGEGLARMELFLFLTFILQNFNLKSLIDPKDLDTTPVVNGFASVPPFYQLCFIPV
`CC(=O)c1c(C)n(-c2ccc(N(C)C)cc2)c2ccc(OCC(N)=O)cc12` was tested, and the inhibition was 18.6% (inactive).
`CCOc1cc(C)c(Cl)cc1S(=O)(=O)n1nnc2ccccc21` was tested, and the inhibition was 66.1% (active).
With `CCc1ccc(NC(=O)CS(=O)CC(=O)NCCCc2ccccc2)cc1` (configuration not stated) the inhibition was 2.7% (inactive).
`CCOc1ccc(CCNC(=O)C(CC)n2nc(C)n3c(cc4sccc43)c2=O)cc1OCC` (configuration not stated) was tested, and the inhibition was 57.8% (active).
In the case of `COc1cccc(N(CC(=O)Nc2cccc(N(C)S(C)(=O)=O)c2)S(C)(=O)=O)c1`, the inhibition is reported as 35.8% (inactive).
`O=C(c1ccccc1Oc1ccccc1)N1CCN(c2ccc(F)cc2)CC1` was tested, and the inhibition was 87.1% (active).
`Cn1c(=O)c2c(ncn2CC(=O)N2CCN(c3ccccc3)CC2)n(C)c1=O` was tested, and the inhibition was 4.9% (inactive).
In the case of `Cc1ccc2nc(NCCCNC(=O)c3cnccn3)c(C#N)cc2c1`, the inhibition is reported as 17.1% (inactive).
For `CCC(=O)Nc1sc(C(=O)N2CCCCC2)c(C)c1C#N`, the inhibition was 19.7% (inactive).
With `NS(=O)(=O)c1ccc(NS(=O)(=O)/C=C/c2ccccc2)cc1` the inhibition was 38.8% (inactive).
In the case of `CCN(CC)CCCNC(=O)c1cc(-c2cccc(Cl)c2)on1`, the inhibition is reported as -2.7% (inactive).
For `CC(C)C(=O)NC(=S)Nc1ccccc1F`, the inhibition was 25.4% (inactive).
For `CCn1c(SCC(=O)Nc2nc3ccc(OC)cc3s2)nnc1-c1ccoc1C`, the inhibition was 51% (active).
`COc1ccccc1C(=O)N1CCNC(=O)C1CC(=O)Nc1ccc(Cl)cc1` (configuration not stated) was tested, and the inhibition was 12.1% (inactive).
`CN(C)c1ccc(NC(=O)c2ccncc2)c2ccccc12` was tested, and the inhibition was 90.3% (active).
For `CCCN(c1ccc(C(C)C)cc1)S(=O)(=O)c1c(C)[nH]c(=O)[nH]c1=O`, the inhibition was -6.2% (inactive).
`Cn1sc(NC(=O)c2ccccc2)nc1=O` was tested, and the inhibition was 0.2% (inactive).
With `CCCn1c(C(O)c2ccc(OCC)cc2)nc2ccccc21` (configuration not stated) the inhibition was 90.6% (active).
`Cc1nnc(NC(=O)CSc2nccn2-c2cccc(C)c2C)s1` was tested, and the inhibition was 13.4% (inactive).
For `CCc1ccc(/C=N/NC(=O)c2ccc(OC3CCCC3)cc2)s1`, the inhibition was 25.8% (inactive).
`Cc1ccc(S(=O)(=O)N2CCN(C(=O)CCC(=O)NC3CCCc4ccccc43)CC2)cc1` (configuration not stated) was tested, and the inhibition was 23.8% (inactive).
With `CCCc1ccc(-c2c(C)sc(NC(=O)c3ccnn3C)c2C#N)cc1` the inhibition was 23.9% (inactive).
With `COc1ccccc1C(=O)NN1C(=O)C2C3C=CC(O3)C2C1=O` (configuration not stated) the inhibition was -6.1% (inactive).
With `O=S(=O)(c1cccs1)N1CCN(Cc2ccccc2)CC1` the inhibition was 98.1% (active).
In the case of `Cc1cccn2c(=O)c(/C=C(\C#N)S(=O)(=O)c3ccc(Cl)cc3)c(N3CCC(C(N)=O)CC3)nc12`, the inhibition is reported as 86.2% (active).
`Cc1ccc(-c2nn(C(C)(C)C)c3ncnc(N)c23)cc1` was tested, and the inhibition was 38.5% (inactive).
In the case of `O=C(Nc1ccc(NC(=O)c2cccs2)cn1)c1ccco1`, the inhibition is reported as 17.3% (inactive).
For `Cc1cccc(NC(=O)Cn2cc(C(=O)c3ccco3)c3ccccc32)c1`, the inhibition was -13.3% (inactive).
In the case of `FC(F)(F)c1cccc(-c2cc3ccccc3nc2N2CCCC2)c1`, the inhibition is reported as 16.1% (inactive).
For `O=C(O)COc1ccc(-c2nccc(-c3cccs3)n2)cc1`, the inhibition was -9.2% (inactive).
In the case of `c1ccc(-n2nnnc2NC2CCCCCC2)cc1`, the inhibition is reported as 33.5% (inactive).
With `CC(=O)NC1CC2CCCC(C1)N2CC(=O)Nc1ccccc1` (configuration not stated) the inhibition was 11.5% (inactive).
For `CSc1nc2ccccc2cc1/C=C(\C#N)c1ccc(Cl)cc1Cl`, the inhibition was 12.7% (inactive).
`O=S(=O)(c1ccc(Sc2nnc3ccccn23)nc1)N1CCOCC1` was tested, and the inhibition was 13.2% (inactive).
For `Cc1cc(C)cc(NC(=O)N2CCC(NC(=O)c3ccc(F)cc3)CC2)c1`, the inhibition was -9.5% (inactive).
In the case of `COc1ccc(C2=Nc3cc(C)ccc3OC2)cc1`, the inhibition is reported as 13% (inactive).
With `OCCNCCCCOc1ccccc1F` the inhibition was -2.2% (inactive).
`O=C(Cn1nnc(-c2ccccc2)n1)NCc1ccc2c(c1)OCO2` was tested, and the inhibition was 25.4% (inactive).
In the case of `O=C(O)CSCc1nc2ccccc2s1`, the inhibition is reported as -10.2% (inactive).
With `COc1cc(C(O)c2nc3ccccc3n2C)cc(OC)c1OC` (configuration not stated) the inhibition was 46.5% (inactive).
For `O=C(CCN1C(=O)COc2ccccc21)NCCCN1CCN(c2ccc(F)cc2)CC1`, the inhibition was -10.1% (inactive).
With `Cc1nn(Cc2ccccc2Cl)c(C)c1NC(=O)Cn1nc([N+](=O)[O-])c(Cl)c1C` the inhibition was 0.1% (inactive).
With `O=C(CS(=O)(=O)Cc1ccccc1)NCC1CCCO1` (configuration not stated) the inhibition was -6.7% (inactive).
`COCCn1c(CN2CCC(Cc3ccccc3)CC2)nc2c1c(=O)n(C)c(=O)n2C` was tested, and the inhibition was 49.4% (inactive).
With `Cc1ccc(-c2csc(-c3c[nH]c4ccccc34)n2)cc1` the inhibition was -2.4% (inactive).
`Nc1nc(Br)c2ccccc2c1-c1ccc(F)cc1` was tested, and the inhibition was 18.7% (inactive).
For `CCCCn1c(SCC(=O)NCCc2ccc(OC)c(OC)c2)nc2c1c(=O)n(C)c(=O)n2C`, the inhibition was -14.1% (inactive).
For `COc1ccc(-c2cn3ccsc3n2)cc1`, the inhibition was 14.3% (inactive).
With `COc1ccc(S(=O)(=O)N2CCCCC2)cc1Br` the inhibition was 92% (active).
For `CCOC(=O)c1ccc(COC(=O)CCc2nc(-c3ccccc3)c(-c3ccccc3)o2)cc1`, the inhibition was 34.1% (inactive).
With `CCC(=O)Nc1nc2ccccc2n1Cc1ccccc1C` the inhibition was 49.7% (inactive).
With `Cc1c(C#N)c(NC(=O)c2ccccc2)n(Cc2ccccc2)c1C` the inhibition was 22.6% (inactive).
With `N=c1c2c3c(sc2ncn1CCCN1CCOCC1)CCCCC3` the inhibition was 7.8% (inactive).
In the case of `Cc1cccc(N2CC(C)Cn3c2nc2c3c(=O)n(CC(=O)OCc3ccccc3)c(=O)n2C)c1` (configuration not stated), the inhibition is reported as 66.5% (active).
For `Cc1ccc(S(=O)(=O)Nc2ccc3ncccc3c2)cc1`, the inhibition was 89.8% (active).
`CCOC(=O)c1c(NC(=O)CSc2nnc(C)c(=O)[nH]2)sc2c1CCC2` was tested, and the inhibition was -11.3% (inactive).
With `O=C(OCC(=O)c1cccs1)C1=COCCO1` the inhibition was 2.6% (inactive).
With `CCSc1ncnc2c(C#N)c3n(c12)CCCCC3` the inhibition was 5.8% (inactive).
`O=C1CCC(Cc2ccccc2)N1` (configuration not stated) was tested, and the inhibition was 8.7% (inactive).
For `N#CC1=C(SCc2ccccc2)NC(=O)C(C#N)C12CCCC2` (configuration not stated), the inhibition was 63.9% (active).
`COc1ccc(CC(=O)Nc2sc(Cc3ccccc3)c(C)c2C(N)=O)cc1` was tested, and the inhibition was 1% (inactive).
`CC1CCc2c(c3ccccc3[nH]c2=O)O1` (configuration not stated) was tested, and the inhibition was 25.5% (inactive).
With `CCCOc1ccccc1C1CC(=O)Nc2cc3c(cc21)OCO3` (configuration not stated) the inhibition was 99.3% (active).
With `CC(C)(C)NC(=O)NC(=O)COC(=O)CCC1CCCCC1` the inhibition was -4.7% (inactive).
With `C=CCNc1nnc(SCC(=O)N2CCCCC2)c2ccccc12` the inhibition was 50.6% (active).
`CN1CCN(CC(=O)C23CC4CC(CC(C4)C2)C3)CC1` was tested, and the inhibition was 12% (inactive).
`O=C(CN1CCOCC1)Nc1c(-c2ccccc2)c2cc(Br)ccc2[nH]c1=O` was tested, and the inhibition was 4.9% (inactive).
